ALR H2O2 inh – inhibitors of human sulfhydryl oxidase ALR. P55789. purified ALR, DTT oxidation, H2O2 HRP-luminol luminescence. inhibition, % (test concentration not listed). 3.8% of 290,000 active;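 active means mean replicate inhibition above about 79%, with every replicate also reaching it, limit read from the data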
rCAG binder – r(CAG) repeat RNA binding; TO-PRO-1 dye displacement fluorescence; inhibition, % at 3 µM; 1.3% of 370,000 active;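 active means inhibition above the plate cutoff, the mean of all test compounds on that plate plus 3 SD, cut at about 35% in these data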;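 further: 0% = DMSO alone and 100% = 100 µM mitoxantrone as full dye displacement; higher means more dye released from RNA so lower well fluorescence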
PRMT1 inh – blocks human protein arginine methyltransferase 1 | Q99873 | recombinant PRMT1, activity-based probe fluorescence polarization | inhibition, % at 2.79 µM | 1.3% of 370,000 active | AID 652257;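 active means inhibition above about 21% made by adding two undisclosed values, limit read from the data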
LANA-H2A inh – blocks KSHV LANA binding to histone H2A/H2B; cell-free LANA-H2A/H2B peptide, fluorescence polarization; inhibition, % (concentration not given with the values); 0.6% of 320,000 active; AID 2629; in the data active means inhibition mostly above about 10%, no sharp cut-off; inactive means mostly below about 6.7%
Rtt109 HAT inh – inhibitors of Candida albicans Rtt109/Vps75 histone acetyltransferase; AID 540336; Q5AAJ8; purified Rtt109/Vps75, ThioGlo CoA-SH fluorescence, 4 h; inhibition, % at 34.9 µM; 0.16% of 330,000 active;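 active means inhibition of at least 50% in every replicate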
ABHD5-PLIN5 inh – inhibitors of human ABHD5-perilipin-5 interaction; 0.78% of 360,000 active; Split G. princeps luciferase complementation, luminescence, 4 h; inhibition, % at 4 µM; Q00G26+Q8WTS1;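 active means inhibition above the mean inhibition across every tested compound plus 3 SD, cut at about 22% in these data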;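 further: 0% = DMSO only wells and the 100% control is not disclosed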
Numbers without * were called inactive; nt = no result shown. Shown are actives, neighbours in structure and some others; about 5.9% of the full set was active somewhere.

SMILES	ALR H2O2 inh	rCAG binder	PRMT1 inh	LANA-H2A inh	Rtt109 HAT inh	ABHD5-PLIN5 inh
Brc1ccccc1-c1nnc(SCc2nc3ccccc3s2)o1	96*	0	2	1	0	-4
CC(=O)NC(c1ccc(F)c(F)c1)c1nc(-c2ccncc2)cs1 (stereo not drawn)	nt	1	8	nt	nt	5
O=C(Nc1cccc(-c2ccc(N3CCCCC3)nn2)c1)C(F)(F)F	92*	-2	-1	6	-34	-7
O=C(COC(=O)c1ccccc1O)Nc1cc(S(=O)(=O)N2CCCCCC2)ccc1Cl	-2	-1	-2	-3	-1	-10
Cc1cccc(CSc2ncnc3ccccc23)c1	-14	-4	-1	1	4	1
COc1cccc2cc(C(=O)CS(=O)(=O)c3ccc(Cl)cc3)c(=O)oc12	-8	47*	6	3	-3	3
COc1ccccc1-c1ccc(/C=N/O)o1	52	3	1	-8	nt	-5
Cc1ccc(C(=O)NCC(=O)NC2CCCCCC2)cc1	-9	-3	0	1	61*	-6
CC(C)OC(=O)CSc1nnc(-c2ccncc2)n1N	nt	-1	2	-4	-5	-7
Oc1ccc2oc3c(c2c1C=NCc1ccncc1)CCCC3	-10	5	3	4	2	9
COCCNC(=S)NNC(=O)c1ccco1	24	0	-1	61*	3	-3
CCOC(=O)c1c(N)sc(C(=O)N(CC)CC)c1C	96*	-5	1	-3	11	-1
COc1ccc(N2CCN(C(=O)CCNS(=O)(=O)c3cc(Br)cnc3N)CC2)cc1	71	nt	nt	4	-4	3
CCC(=O)c1ccc(N2CCN(C(=O)c3cccs3)CC2)c(F)c1	0	-7	-3	4	15	-1
CCCCn1c(SCC(=O)NCc2ccco2)nnc1-c1ccco1	18	3	6	3	4	3
O=C(NNS(=O)(=O)c1ccc([N+](=O)[O-])cc1)c1ccc2ccccc2c1O	98*	30	1	0	8	-11
CC(C)C[C@H]1CN([C@@H](Cc2ccc(O)cc2)CN2CCC[C@@H]2CN2C(=S)NC[C@@H]2Cc2ccccc2)C(=S)N1CCc1ccccc1	nt	17	-2	nt	nt	18
COc1cccc(CNS(=O)(=O)c2cc(Br)ccc2Br)c1OC	nt	3	2	nt	nt	nt
COc1ccc(/C=C/C(=O)NC(=S)NNC(=O)c2cccs2)cc1OC	99*	3	-1	-1	-13	-5
Cc1ccc(C(=O)Nc2nc(-c3ccc([N+](=O)[O-])cc3)cs2)o1	98*	4	0	0	0	-2
CCOC(=O)CSC1=Nc2ccccc2C2=NC(CC(=O)NCc3cccs3)C(=O)N12 (stereo not drawn)	-12	-1	0	3	4	1
O=C(c1ccccc1)C12COc3ccccc3C1ON=C2c1ccccc1 (stereo not drawn)	nt	3	-1	nt	nt	nt
Cn1c(SCc2cccnc2)nc2c(c1=O)SCC2	99*	-4	1	0	-87	-2
Cc1ccc(NC(=O)c2oc3ccc(S(=O)(=O)N4CCOCC4)cc3c2C)cc1C	nt	2	-2	5	5	6
CCOC(=O)c1cc(OC(=O)c2ccccc2Br)n(-c2ccccc2)n1	61	32	2	17*	14	-6
SMILES	ALR H2O2 inh	rCAG binder	PRMT1 inh	LANA-H2A inh	Rtt109 HAT inh	ABHD5-PLIN5 inh
CC(C)CN(C(=O)COC(=O)c1ccc(C#N)cc1)C1CCS(=O)(=O)C1 (stereo not drawn)	-3	0	-2	0	-8	1
Cc1cccc(OCCCC(=O)Nc2ccc(N(C)C)cc2)c1	92*	-2	-1	-2	-2	0
OC(CSc1nnnn1-c1ccccc1)Cn1c2ccccc2c2ccccc21 (stereo not drawn)	nt	5	-2	nt	nt	-1
Oc1ccc(-c2cn3cc(C(F)(F)F)ccc3n2)cc1	90*	2	-3	-3	2	1
CCN(CC)C(=O)c1ccc2c(c1)NC(=O)C(C)(C)O2	nt	3	1	nt	nt	nt
Cc1cc(C)nc(SCC(=O)Nc2ccc(S(=O)(=O)Nc3onc(C)c3C)cc2)n1	94*	3	3	2	20	9
CCOC(=O)C1=C(C)c2ccccc2OC1(CC)C(=O)OCC (stereo not drawn)	nt	1	-1	nt	-20	-14
